Among the data in ChEMBL document CHEMBL1201862, “PubChem BioAssay data set” (2004) are Potency values, retold here.

Molecules are shown by their SMILES. The whole screen tested about 400,000 compounds, of which about 2,100 (0.53%) were called active. Another 14% or so got no clear call; they are omitted. The rule behind the calls is not given here. What follows is part of a selection rich in actives, with near analogues and random picks from the rest.

In this experiment the target is Ataxin-2 (Homo sapiens) (UniProt Q99700). The experiment is described as follows: qHTS for Inhibitors of ATXN expression. The experiment is classed as functional.
Chain of Ataxin-2 (Homo sapiens) (Q99700 whole entry): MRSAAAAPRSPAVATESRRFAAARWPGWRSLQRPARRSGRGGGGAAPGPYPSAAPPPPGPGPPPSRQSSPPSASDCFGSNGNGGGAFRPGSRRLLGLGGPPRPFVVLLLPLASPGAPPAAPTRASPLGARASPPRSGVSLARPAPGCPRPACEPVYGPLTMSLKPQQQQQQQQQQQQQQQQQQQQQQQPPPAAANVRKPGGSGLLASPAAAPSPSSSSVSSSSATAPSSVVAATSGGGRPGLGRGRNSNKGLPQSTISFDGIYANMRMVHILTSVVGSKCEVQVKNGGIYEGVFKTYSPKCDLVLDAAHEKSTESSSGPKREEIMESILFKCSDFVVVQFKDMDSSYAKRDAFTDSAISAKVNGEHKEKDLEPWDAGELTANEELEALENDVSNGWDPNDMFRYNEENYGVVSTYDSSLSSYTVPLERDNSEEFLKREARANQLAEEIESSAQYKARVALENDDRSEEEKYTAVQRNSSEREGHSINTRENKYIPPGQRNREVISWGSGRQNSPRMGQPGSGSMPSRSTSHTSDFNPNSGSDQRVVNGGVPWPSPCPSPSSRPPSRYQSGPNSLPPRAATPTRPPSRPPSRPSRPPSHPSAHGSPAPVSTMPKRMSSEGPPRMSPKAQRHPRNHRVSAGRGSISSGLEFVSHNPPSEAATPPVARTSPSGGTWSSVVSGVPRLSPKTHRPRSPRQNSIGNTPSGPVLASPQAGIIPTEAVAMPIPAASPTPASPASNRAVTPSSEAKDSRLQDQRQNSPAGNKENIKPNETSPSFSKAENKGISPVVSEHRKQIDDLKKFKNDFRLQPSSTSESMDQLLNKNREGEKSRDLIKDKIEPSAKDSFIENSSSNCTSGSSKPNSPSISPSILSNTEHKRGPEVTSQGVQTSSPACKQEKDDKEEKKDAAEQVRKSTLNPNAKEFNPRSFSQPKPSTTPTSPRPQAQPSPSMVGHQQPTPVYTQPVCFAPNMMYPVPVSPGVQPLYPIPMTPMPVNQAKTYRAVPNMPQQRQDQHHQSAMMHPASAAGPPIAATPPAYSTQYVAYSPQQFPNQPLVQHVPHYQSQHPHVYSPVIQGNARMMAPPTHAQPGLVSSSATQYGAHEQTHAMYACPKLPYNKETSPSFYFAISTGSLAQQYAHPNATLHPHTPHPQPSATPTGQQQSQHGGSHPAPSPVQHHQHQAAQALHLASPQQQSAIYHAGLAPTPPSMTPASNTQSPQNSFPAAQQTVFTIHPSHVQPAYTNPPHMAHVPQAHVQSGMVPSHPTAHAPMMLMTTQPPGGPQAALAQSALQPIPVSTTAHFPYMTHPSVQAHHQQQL
`COc1cccc(-c2c(C#N)c(O)nc3c2-c2ccc(OC)cc2CC3)c1`: the Potency entry was “inactive”.
`Cc1ccc2nc(-c3ccc(NC(=O)c4cccnc4)cc3)oc2c1`: the Potency was 25.1 µM (active).
To `CCc1ccc([C@@H]2CC=C(C(=O)O)[C@H](c3ccc(C(C)(C)C)cc3)N2S(=O)(=O)c2ccc(C)cc2)cc1` belongs 35.5 µM (active); to `O=C(NC(=O)c1c(F)cccc1F)O/N=C1\CCCc2occc21`, “inactive”.
To `O=c1[nH]c(=O)c2nc3c4ccccc4c4ccccc4c3nc2[nH]1` belongs “inactive”.
The entry for `O=C(NC1CCC(O)CC1)c1cc(-c2ccco2)nc2ccccc12` (stereo unspecified) is “inactive”; for `Cc1cccc(NC(=O)c2cc(-c3cc(Cl)ccc3O)[nH]n2)c1` it is “inactive”.
In the case of `NC(Cc1ccc(F)cc1)c1csc(Nc2nccc(C(F)(F)F)n2)n1` (stereo unspecified), the Potency is 39.8 µM (active).
To `Cc1cccc2c3c([nH]c12)C(=O)CC(C)(C)S3` belongs “inactive”; to `O=C(c1cccc(Cl)c1)N1CCC(N2CCC(C(=O)N3CCCC3)CC2)CC1`, 8.91 µM (active); to `CC(=O)c1ccc(-c2ccc(C(=O)N(C)Cc3nc(O)c4ccccc4n3)o2)cc1`, “inactive”.
The entry for `Cc1c2ccccc2nc2ccccc12` is “inactive”; for `CN(C)CCN=c1cc(-c2ccccc2)oc2ccc(Cl)cc12` it is “inactive”; for `COc1ccc(/C=C2/C(=O)ON=C2C)cc1Br` it is “inactive”.
The entry for `COc1cc2c(cc1N/C=C(\C#N)c1nc(-c3ccccc3)cs1)oc1ccccc12` is “inactive”; for `CC1=CC2C(C(O)CC3(C)C2CC(C)C32OCOC23COCO3)C2(C)CC(C=O)=C(O)C=C12` (stereo unspecified) it is 15 µM (active); for `C[C@@H]1O[C@H](O[C@@H]2[C@H](C)O[C@H](O[C@@H]3[C@H](C)O[C@H](O[C@H]4CC[C@]5(C)[C@@H](CC[C@@H]6[C@H]5C[C@@H](O)[C@]5(C)[C@@H](C7=CC(=O)OC7)CC[C@]65O)C4)C[C@@H]3O)C[C@@H]2O)C[C@H](O)[C@@H]1O` it is 0.224 µM (active).
On to `COc1cccc(NC(=O)C(=O)NCC2CCCN2S(=O)(=O)c2cccs2)c1` (stereo unspecified), for which the Potency entry was “inactive”.
To `SC1=C2CCCCCC2=NC2(CCCCCC2)S1` belongs 44.7 µM (active); to `N#CCSc1ccc2nc(-c3ccccc3)cn2n1`, “inactive”.
As to `CC(=O)N1CCN(c2ccc(NC(=O)c3cccc(F)c3)cc2)CC1`, the Potency entry was “inactive”.
To `O=C(NCCCN1CCCCC1)c1[nH]c2ccccc2c1Sc1ccc(Cl)cc1` belongs 39.8 µM (active).
The entry for `CCOC(=O)c1c(NC(=O)c2ccno2)c2cc([N+](=O)[O-])ccc2n1C` is “inactive”; for `CC1=CC(=O)C=C/C1=C(/c1ccc(O)cc1C)c1ccccc1S(=O)(=O)O` it is “inactive”.
The entry for `O=C(Nc1ccccc1)N1CCN(C2c3ccccc3-c3ccccc32)CC1` is “inactive”; for `C=CC[C@H](CC(=O)N(CCO)Cc1ccccc1)C(=O)N[C@H](COC(=O)[C@@H](CC=C)CC(=O)OC(C)(C)C)c1ccccc1` it is 35.5 µM (active); for `CC(=O)N(Cc1ccccn1)Cc1ccco1` it is “inactive”.
`COc1ccc(C(=O)OCc2ccc(C)cc2)cc1S(=O)(=O)N1CCOCC1`: the Potency result was “inactive”.
The entry for `CCn1c2ccccc2c(=O)c2ccccc21` is “inactive”.
In the case of `CN(c1ccccc1)c1ccc(/C=C/[N+](=O)[O-])cc1`, the Potency was 25.1 µM (active).
As for `CCOC(=O)C(CC(=O)O)NCc1ccco1` (stereo unspecified), the Potency result was “inactive”.
To `CN(C)S(=O)(=O)c1ccc2[nH]cc(/C=C/c3nc4ccccc4c(=O)n3-c3ccccc3)c2c1` belongs “inactive”.
Take `O/C(=C\c1nc2ccccc2nc1O)c1cccs1`: the Potency result is “inactive”.
To `FC(F)(F)c1nnc(-c2ccccc2)nc1Sc1ccc(Cl)cc1` belongs 35.5 µM (active); to `C=CCC[C@@H](Cc1ccc(F)cc1)C(=O)OC[C@@H](C)NC(=O)[C@H](CC=C)CC(=O)N(CCO)Cc1ccccc1`, 39.8 µM (active); to `CC(=O)c1c(C)[nH]c(C(=O)OCC(=O)c2ccc3c(c2)NC(=O)CO3)c1C`, “inactive”.
The entry for `CC(=O)Oc1c(Cl)cc(Cl)cc1/C=C/c1ccc2ccccc2n1` is “inactive”; for `O=C(NOC(=O)c1c(F)cccc1Cl)c1ccc(Cl)c(Cl)c1` it is “inactive”.
The entry for `CCn1c(=O)c(C(=O)NCc2ccc3c(c2)OCO3)c(O)c2ccccc21` is “inactive”; for `CN(C(=O)COC(=O)c1nnc(O)c2ccccc12)c1ccccc1` it is “inactive”; for `Cc1cccc(C)c1Nc1sc(C(=O)c2ccccc2)c(N)c1C(=O)Nc1ccc(F)cc1` it is 28.2 µM (active).
On to `Cc1ccc2nc(N3CCN(C(=O)CCCC(=O)O)CC3)nc(-c3ccccc3)c2c1`, for which the Potency result is “inactive”.
The entry for `Cc1c(CCC(=O)NCCCN2CCCC2=O)c(=O)oc2cc(O)ccc12` is “inactive”; for `Cc1ccc(-n2[nH]c(C)c(/C=N/Nc3ccc([N+](=O)[O-])cc3[N+](=O)[O-])c2=O)cc1` it is 14.1 µM (active); for `CN(C)S(=O)(=O)c1ccc(Cl)c(C(=O)Nc2cccc([N+](=O)[O-])c2)c1` it is “inactive”.
Take `NC(=O)c1cccc2cc3ccccc3cc12`: the Potency entry was “inactive”.
To `CCC1CN(C(=O)NCc2ccc(F)cc2)c2ccccc2O1` (stereo unspecified) belongs “inactive”; to `C=CCn1c(SCc2cccc(F)c2)nc2cc(C(=O)N3CCC(C(N)=O)CC3)ccc2c1=O`, “inactive”; to `Cc1ccc(Cl)cc1-n1c(=O)c2sc3ccccc3c2n(CC(=O)NC2CCCC2)c1=O`, 11.2 µM (active).
The entry for `Cc1ccc(-c2cc(-c3ccco3)c(C#N)c(O)n2)cc1` is “inactive”; for `CCC(=O)NC1=C(Cl)C(=O)C(NC(=O)CC)=C(Cl)C1=O` it is 5.01 µM (active).
The entry for `O=C(CSc1nnc2ccccn12)Nc1ccc(S(=O)(=O)N2CCOCC2)cc1` is “inactive”.
Consider `COc1ccccc1CCNC(=O)CCNS(=O)(=O)c1ccc(NC(C)=O)cc1`, for which the Potency result was “inactive”.
For `CC(C)(C)c1nc(SCC(=O)NCc2cccs2)c2ccccc2n1`, the Potency result was “inactive”.
The figure for `COC(=O)CS(=O)(=O)c1nnc([C@H](Cc2ccccc2)NC(=O)OC(C)(C)C)o1` is 39.8 µM (active); for `Nc1nc(-c2ccccc2)c(N=Nc2ccccc2Cl)s1` it is 31.6 µM (active); for `Cc1ccc(NC(=O)CSc2nc3nc(O)cc(O)c3s2)c(Br)c1` it is “inactive”.
The entry for `CCOC(=O)c1cc2c(=O)n3ccccc3nc2n(C(C)C)/c1=N\C(=O)c1c(-c2c(F)cccc2Cl)noc1C` is “inactive”; for `Cc1ccccc1CNc1ccc(C(CC(N)=O)NC(=O)c2ccc(Br)cc2)cc1[N+](=O)[O-]` (stereo unspecified) it is 39.8 µM (active); for `Oc1ccc(N=Nc2n[nH]c(-c3ccc(Cl)cc3)n2)cc1` it is 35.5 µM (active).
`CC(C)(C)c1ccc(SCCc2cccnc2)cc1`: the Potency entry is “inactive”.
The entry for `O=C(O)c1cc(-c2ccc(/C=C3/SC(=S)N(Cc4ccccc4)C3=O)o2)ccc1Cl` is “inactive”; for `CC1(C)CC(N/C=C2/C(=O)N(Cc3ccc4c(c3)OCO4)C(=O)c3ccccc32)CC(C)(C)N1` it is 21.2 µM (active); for `Cc1cccc2c(C(=O)O)c3cccc(C)c3nc12` it is “inactive”.
The entry for `CC(C)CC(=O)NC(=S)Nc1nc(-c2ccc(Cl)cc2)cs1` is “inactive”.
To `CC(C)C[C@H]1CN([C@@H](CC(C)C)CN2CCC[C@H]2CN2C(=O)C(=O)NC[C@@H]2Cc2ccc(O)cc2)C(=O)C(=O)N1CC1CCCCCC1` belongs 35.5 µM (active).
